Among the test systems are SR leukemia; RPMI-8226 leukemia; OVCAR-8 ovarian; OVCAR-5 ovarian; OVCAR-4 ovarian; SK-OV-3 ovarian; IGROV1 ovarian; OVCAR-3 ovarian; HS 578T breast; NCI/ADR-RES ovarian.
Assay in all cases: NCI-60 one-dose screen, 48 h (100 = growth as untreated, 0 = no growth, -100 = all killed)
Settings in all cases: 10 µM unless noted

Compounds without any hit were thinned out: in the full panel of roughly 83,000, 20% have a hit.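 Plates (96-well) were seeded with cells, treated with compound at one concentration, and incubated for 48 hours before percent growth was determined.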 Unmarked numbers belong to inactive results. Calls of active or inactive are those of the source. Rule for the calls: active = growth percent below 10; inactive = the rest.

As to `O=S(=O)(O)c1cccnc1`, the growth in the experiment with SR leukemia was 100%; in the experiment on RPMI-8226 leukemia, 66.4%; in the experiment on OVCAR-8 ovarian, 104%; with OVCAR-5 ovarian, 119%; in the experiment with OVCAR-4 ovarian it was 114%; with SK-OV-3 ovarian, 103%. For the same molecule, the growth was 132% with IGROV1 ovarian, 111% with OVCAR-3 ovarian, 110% with HS 578T breast and 128% in the experiment on NCI/ADR-RES ovarian.
For the molecule `O=C(Oc1ccccc1Cl)c1ccc(Cl)cc1Cl`, the growth in the experiment with SR leukemia is 104%; in the experiment on RPMI-8226 leukemia it was 98.9%; with OVCAR-8 ovarian it was 101%; in the experiment on OVCAR-5 ovarian it was 109%; with OVCAR-4 ovarian, 109%; in the experiment with SK-OV-3 ovarian, 99.6%. Moreover, the growth was 108% in the experiment with IGROV1 ovarian, 107% with OVCAR-3 ovarian, 93.8% with HS 578T breast and 103% in the experiment with NCI/ADR-RES ovarian.
Turning to `FC(F)(F)c1cc(NC2=NCCN=C(Nc3cc(C(F)(F)F)cc(C(F)(F)F)c3)SS2)cc(C(F)(F)F)c1`, the growth is 1.94% (active) with SR leukemia; 6.78% (active) in the experiment with RPMI-8226 leukemia; 48.6% with OVCAR-8 ovarian; 102% with OVCAR-5 ovarian; 65.8% in the experiment with OVCAR-4 ovarian; 79.5% in the experiment with SK-OV-3 ovarian. Moreover, the growth in the experiment on IGROV1 ovarian is 49.7%; with OVCAR-3 ovarian, 25.8%; with HS 578T breast, 79.3%; in the experiment with NCI/ADR-RES ovarian, 59.6%.
Consider `Cc1ccc(NCN2C(=O)c3ccccc3C2=O)c(C)n1`, for which the growth with SR leukemia was 119%; in the experiment with RPMI-8226 leukemia, 105%; in the experiment on OVCAR-8 ovarian, 99.6%; with OVCAR-5 ovarian, 111%; in the experiment with OVCAR-4 ovarian, 119%; in the experiment with SK-OV-3 ovarian, 113%. The growth in the experiment with IGROV1 ovarian is 112%; with OVCAR-3 ovarian, 130%; with HS 578T breast it was 110%; in the experiment on NCI/ADR-RES ovarian it was 106%.
On to `CC(CCC#N)(CCC#N)C(=O)c1ccccc1`, for which the growth is 104% in the experiment with SR leukemia; 101% in the experiment with RPMI-8226 leukemia; 105% with OVCAR-8 ovarian; 109% in the experiment on OVCAR-5 ovarian; 90% with OVCAR-4 ovarian; 115% in the experiment on SK-OV-3 ovarian. In addition, the growth in the experiment with IGROV1 ovarian was 125%; in the experiment on OVCAR-3 ovarian, 123%; in the experiment with HS 578T breast, 97.8%; in the experiment with NCI/ADR-RES ovarian it was 106%.
`CC(=O)[C@@]1(O)CC[C@H]2[C@@H]3CC[C@@H]4CC(=O)CC[C@]4(C)[C@H]3[C@@H](O)C[C@@]21C`: the growth is 87.9% in the experiment with SR leukemia; 97.9% in the experiment with RPMI-8226 leukemia; 101% in the experiment with OVCAR-8 ovarian; 91.7% in the experiment with OVCAR-5 ovarian; 111% in the experiment with OVCAR-4 ovarian; 82.7% with SK-OV-3 ovarian. The growth was 103% with IGROV1 ovarian, 109% with OVCAR-3 ovarian, 101% with HS 578T breast and 103% with NCI/ADR-RES ovarian.
Regarding `c1ccc(Oc2c3ccccc3nc3ccccc23)cc1`, the growth with SR leukemia is -0.679% (active); in the experiment on RPMI-8226 leukemia it was -20.9% (active); in the experiment on OVCAR-8 ovarian, 23.7%; in the experiment with OVCAR-5 ovarian, 35.3%; with OVCAR-4 ovarian it was 15%; in the experiment with SK-OV-3 ovarian, 39%. The growth in the experiment with IGROV1 ovarian is -9.18% (active); with OVCAR-3 ovarian it was -3.62% (active); with HS 578T breast, 12.2%; in the experiment with NCI/ADR-RES ovarian, 47.6%.
Turning to `CCc1ccccc1C(=O)N(CC)CC`, the growth in the experiment on SR leukemia is 96.3%; in the experiment with RPMI-8226 leukemia, 103%; with OVCAR-8 ovarian it was 105%; in the experiment on OVCAR-5 ovarian it was 99.4%; in the experiment on OVCAR-4 ovarian, 108%; in the experiment on SK-OV-3 ovarian, 118%. Besides, the growth in the experiment with IGROV1 ovarian is 103%; with OVCAR-3 ovarian, 110%; with HS 578T breast, 110%; with NCI/ADR-RES ovarian, 109%.
In the case of `C1Cc2onc(-c3noc4c3CCC4)c2C1`, the growth with SR leukemia was 99.1%; in the experiment with RPMI-8226 leukemia, 113%; in the experiment on OVCAR-8 ovarian it was 110%; with OVCAR-5 ovarian, 103%; with OVCAR-4 ovarian, 105%; with SK-OV-3 ovarian, 106%. Further, the growth was 114% in the experiment on IGROV1 ovarian, 115% in the experiment with OVCAR-3 ovarian, 114% in the experiment on HS 578T breast and 115% with NCI/ADR-RES ovarian.
Consider `COc1ccc2c(Cl)cc(NC(=O)Nc3c(C)cccc3C)nc2c1`, for which the growth in the experiment on SR leukemia is 63.4%; in the experiment on RPMI-8226 leukemia, 73%; in the experiment with OVCAR-8 ovarian, 61.3%; in the experiment with OVCAR-5 ovarian, 83%; in the experiment on OVCAR-4 ovarian, -14.7% (active); in the experiment on SK-OV-3 ovarian it was -6.49% (active). The growth is 52.3% in the experiment with IGROV1 ovarian, 78.2% with OVCAR-3 ovarian, 57.2% in the experiment with HS 578T breast and 78.2% in the experiment on NCI/ADR-RES ovarian.
Turning to `Oc1ccc(N=Cc2ccc(OCc3ccccc3)cc2)cc1`, the growth is 97.4% with SR leukemia; 96.7% with RPMI-8226 leukemia; 96.3% in the experiment on OVCAR-8 ovarian; 111% in the experiment with OVCAR-5 ovarian; 95.2% with OVCAR-4 ovarian; 112% with SK-OV-3 ovarian. Further, the growth in the experiment with IGROV1 ovarian is 108%; in the experiment on OVCAR-3 ovarian, 103%; in the experiment on HS 578T breast, 104%; in the experiment with NCI/ADR-RES ovarian it was 95.6%.
For `C=CCc1cc(OC)c(OC)c(OC)c1`, the growth with SR leukemia was 107%; with RPMI-8226 leukemia it was 110%; with OVCAR-8 ovarian, 102%; with OVCAR-5 ovarian it was 99.2%; in the experiment on OVCAR-4 ovarian it was 112%; in the experiment with SK-OV-3 ovarian, 114%. For the same molecule, the growth in the experiment on IGROV1 ovarian was 110%; with OVCAR-3 ovarian it was 93.1%; with HS 578T breast, 103%; in the experiment on NCI/ADR-RES ovarian, 105%.
On to `O=C(O)CSCC(=O)Nc1cc(C(F)(F)F)ccc1Cl`, for which the growth was 96.1% in the experiment on SR leukemia; 106% in the experiment on RPMI-8226 leukemia; 107% in the experiment with OVCAR-8 ovarian; 104% in the experiment with OVCAR-5 ovarian; 119% in the experiment on OVCAR-4 ovarian; 109% with SK-OV-3 ovarian. Also, the growth with IGROV1 ovarian is 112%; in the experiment with OVCAR-3 ovarian, 113%; in the experiment with HS 578T breast, 101%; with NCI/ADR-RES ovarian, 117%.
Regarding `CS(=O)CC(=N\O)/C(CS(C)=O)=N\O` (stereo not given), the growth in the experiment with SR leukemia is 99.8%; in the experiment with RPMI-8226 leukemia, 100%; in the experiment on OVCAR-8 ovarian, 95.5%; with OVCAR-5 ovarian, 103%; in the experiment on OVCAR-4 ovarian it was 103%; in the experiment with SK-OV-3 ovarian, 103%. Also, the growth is 109% with IGROV1 ovarian, 108% in the experiment with OVCAR-3 ovarian, 106% with HS 578T breast and 108% in the experiment on NCI/ADR-RES ovarian.
For the molecule `COc1cccc2c1Cc1ccccc1-2`, the growth in the experiment on SR leukemia was 121%; in the experiment on RPMI-8226 leukemia, 99.8%; in the experiment with OVCAR-8 ovarian, 112%; with OVCAR-5 ovarian it was 107%; with OVCAR-4 ovarian it was 98.9%; with SK-OV-3 ovarian, 115%. The growth in the experiment with IGROV1 ovarian was 115%; in the experiment with OVCAR-3 ovarian it was 112%; in the experiment with HS 578T breast, 103%; in the experiment on NCI/ADR-RES ovarian, 98.6%.

Values taken from PubChem BioAssay (NCI).
